# Screening results: PubChem BioAssay, University of Kansas High Throughput Screening Laboratory
# The full list was thinned out, with hits kept by preference.
# mHTT-CaM PPI inh: inhibitors of human mutant huntingtin-calmodulin interaction; P42858; AlphaScreen His-mHTT/GST-CaM binding, luminescence; inhibition, % at 15 µM; 3.6% of 190,000 active;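 further: 0% = both proteins with DMSO and 100% = one protein alone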
# Pf apPOL inh: Pf-apPOL DNA polymerase inhibition. Recombinant Pf-apPOL, molecular beacon fluorescence, 1.5 h. inhibition, % at 10 µM. 0.25% of 210,000 active
# An asterisk follows results filed as active; · = no result given; ! = a repeat was not active. No stated cut-off is given here; in the data, active means inhibition above about 50%; inactive means the rest.
SMILES,mHTT-CaM PPI inh,Pf apPOL inh
CCCn1cnnc1C1CCN(C(=O)Cc2c[nH]c3ccccc23)CC1,13,2
Cc1nc2c(C(=O)NC3CC3)cnn2c(C)c1Cc1ccccc1Cl,58*,-6
c1ccc2ncc(-c3ccc4ccccc4n3)cc2c1,-12,0
Cc1cccc(NC(c2ccc(F)cc2)c2ccc3cccnc3c2O)n1 (stereo not given),100*,4
O=C1Nc2ccc(Br)cc2/C1=C/c1ccc(OC2CCCC2)cc1,46,-12
COc1ccccc1OCCOc1ccc([N+](=O)[O-])cc1/C=C1/C(=O)N(c2ccccc2)N=C1C,4,11
Cc1ccc2c(c1)-c1c(ssc1=Nc1cc(Cl)ccc1Cl)C(C)(C)N2,98*,·
COC(=O)Oc1ccc2c(=O)c(Oc3ccccc3Cl)coc2c1,69*,2
COc1ccc(/C=C2\CC/C(=C\c3ccc(OC)c(OC)c3)C2=O)cc1OC,10,0
Cc1ccc(N2CC(C(=O)NCc3ccccn3)CC2=O)cc1 (stereo not given),100*,-19
O=S(=O)(Cc1nc(-c2cccc(Br)c2)no1)c1ccccc1,-54,1
CN1CCN(C2=NC(=O)/C(=C/c3ccccc3)S2)CC1,2,-7
COC(=O)c1ccc(Cl)cc1NC(=O)N1CC2CCCN2c2ccccc21 (stereo not given),46,5
CCCC1CCCCNC1=O (stereo not given),0,-14
CC(C)C1N=C(c2ccc3c(c2)OCO3)CC(c2cc(Br)ccc2O)N1 (stereo not given),31,-3
CCN(Cc1ccccc1)S(=O)(=O)c1ccc(C(=O)Nc2nnc(C3CC3)o2)cc1,72*,-63
Cc1cc(O)c(NC(=O)c2ccc([N+](=O)[O-])cc2)cc1C,6,-5
CC(=O)N1CCN(c2cc(C)c([N+](=O)[O-])cc2F)CC1,2,-2
O=C(CCc1csc(NC(=O)c2ccc(F)cc2)n1)Nc1nc(-c2ccco2)cs1,58*,10
Cc1ccc(NCN2C(=O)C3C4C=CC(C4)C3C2=O)cc1Cl (stereo not given),2,2
CC1(C)CC(=O)C2=C(C1)NC1=C(C(=O)c3ccccc31)C2c1ccc(O)cc1 (stereo not given),50,-4
CC1=NN(C(=O)c2ccccc2F)C(O)(c2ccc(Cl)cc2)C1 (stereo not given),11,-2
CCN(Cc1ccccc1)S(=O)(=O)c1ccc(C(=O)Nc2nnc(CSC)o2)cc1,12,-13
COc1ccc(CNC(=O)c2cc3c(n2C)CCN(Cc2ccc(F)cc2)C3)cc1,31,-3
CC(C)C[C@@H](CO)N(Cc1ccccc1)S(=O)(=O)N(Cc1ccccc1)[C@@H](CO)CC(C)C,100*,-3
SMILES,mHTT-CaM PPI inh,Pf apPOL inh
O=c1c2ccccc2nc2c3ccccc3c(NCc3ccccn3)nn12,81*,0
C=CCSc1nnc2c(n1)OC(c1ccc(N(C)C)cc1)N(C(C)=O)c1ccccc1-2 (stereo not given),64*,-17
N=C1S/C(=C\c2ccc(-c3ccc4c(c3)COC4=O)o2)C(=O)N1c1nccs1,41,-7
O=S(=O)(O)c1cc(-c2nnc(-c3ccccn3)nc2-c2ccc(S(=O)(=O)O)o2)co1,100*,·
Fc1ccc(Cc2nc(-c3ccn4cnnc4c3)no2)cc1,28,15
O=C1C(=Cc2ccc(Br)cc2)Oc2c1ccc(O)c2CN1CCOCC1,56*,-24
CCN(CC)c1nc2c(C)cccn2c(=O)c1C=C(C#N)C#N,6,-8
N#C/C(=C\c1ccc2c(c1)OCO2)c1[nH]nc(N)c1C#N,20,-3
O=[N+]([O-])c1cccc(C2Nc3c(cccc3[N+](=O)[O-])C3C=CCC32)c1 (stereo not given),72*,-6
COc1ccc(-c2ccc(C)cc2)cc1[C@H]1[C@H]2C=CC[C@@H](C)[C@@H]2C(=O)N1Cc1ccccc1,-2,-4
O=C1c2cccc3c(Br)ccc(c23)C(=O)N1Cc1cccnc1,·,-4
Cc1ccc2oc(-c3cc(NC(=O)c4ccccc4C)ccc3O)nc2c1,2,-2
CCN(CC)C(=O)Oc1ccc2c(-c3cc4cccc(OC)c4oc3=O)cc(=O)oc2c1,-2,-4
O=C(c1csc(-c2ccncc2)n1)N1CCC(N2CCCCC2)CC1,-11,-2
O=C(c1ccc(Cl)cc1Cl)N1CCN(c2ccccc2)CC1,-5,8
NS(=O)(=O)c1ccc2[nH]c3c(c2c1)CCCC3,3,-10
CC(C)(C)c1ccc(C(=O)N2CCC(=O)N([C@H](COCc3ccc(Cl)cc3)Cc3ccccc3)CC2)cc1,48,-1
COc1cccc(C(=O)N2CCc3c(nc4cc(-c5ccccc5)[nH]n4c3=O)C2)c1OC,66*,5
CNc1cc(Nc2cccc(C)c2)c2c3c(onc13)-c1ccccc1C2=O,89*,1
CCOc1ccccc1N(C)C(=O)c1cc(S(=O)(=O)N2CCc3ccccc32)ccc1F,2,-5
c1ccc2c3c([nH]c2c1)CCCC3,37,·
Cn1c(SCc2ccon2)nc2sc3c(c2c1=O)CCC3,-1,·
O=C(c1ccccc1Br)N1CCN(c2cccc(Cl)c2)CC1,64*!,3
COc1ccc(C(=O)Oc2ccc(C=Cc3ccncc3)cc2OC)cc1,5,7
Cc1ccc(-c2nc3n(n2)C(=O)CC(c2ccco2)S3)cc1 (stereo not given),5,-2
SMILES,mHTT-CaM PPI inh,Pf apPOL inh
COc1ccc(OC)c(C2CC(c3ccc(Br)cc3)Nc3nnnn32)c1 (stereo not given),58*,-7
CCCOc1ccc(/C=C2\C(=O)ON=C2C)cc1OC,78*,-6
COc1ccc(Nc2nc(Cl)nc(NCc3cccnc3)n2)cc1,15,-2
N#CC1=C(N)C(C#N)(C#N)C(c2cccc(Oc3ccccc3)c2)C2CCCC=C12 (stereo not given),50*,4
Cc1cc(OCc2ccc3nsnc3c2)c(C(C)C)cc1-n1cnnn1,-6,·
O=C(Nc1cccnc1)c1cccc(I)c1,-8,-1
COc1ccc(S(=O)(=O)N=C2C=C(Nc3ccccc3)C(=O)c3ccccc32)cc1,88*,11
O=C1CCCC2=C1C(c1cc(Br)ccc1O)C1C(=O)c3ccccc3C1=N2 (stereo not given),40,-1
Cc1nc2ccccc2c(=O)n1Cc1cccnc1,0,-3
N#Cc1c(C(F)(F)F)cc(-c2cccs2)nc1SCC(=O)Nc1ccc([N+](=O)[O-])cc1,0,64*
Cc1[nH]nc(SCC(=O)Nc2cc(Br)ccc2O)c1[N+](=O)[O-],52*,1
Cc1ccc2c(c1)NC(=O)C(C(=O)N1CCN(c3cccc(Cl)c3)CC1)O2 (stereo not given),-3,-4
COc1ccc2[nH]cc(CCNC(=O)C3CCc4nc(N5CCCC5)ncc4C3)c2c1 (stereo not given),23,-8
Cc1noc(C)c1S(=O)(=O)N1CCC(CC(=O)NCc2ccccc2F)CC1,-1,-2
CC(C)(C)C(=O)CSc1nnc(-c2ncc(C(F)(F)F)cc2Cl)n1-c1ccc(Cl)cc1,·,-24
COc1cc2c(cc1OC)C(C(=O)NCCc1cccc(C)c1)C1c3ccccc3CCN1C2=O (stereo not given),89*,-1
CCOC(=O)N1CCC2(CC1)N=C(c1cc(Cl)ccc1O)CC(c1ccccc1O)N2 (stereo not given),100*,-2
COc1cccc2c(=O)c(C(=O)NN)c[nH]c12,0,5
C=CCn1c(C(=O)NC2CC2)cc2sc(Br)cc21,-1,-5
COc1ccc(N=c2oc3c(C)ncc(CO)c3cc2C(=O)Nc2ccccc2C)cc1OC,0,0
CCCNC(=O)C1CCCN(c2cnn(C)c(=O)c2)C1 (stereo not given),-4,0
Oc1c(C(Nc2ccccn2)c2ccc(F)cc2)ccc2cccnc12 (stereo not given),98*,-8
